Experimental data: PubChem BioAssay (NCI)
Compounds without any hit were thinned out: in the full panel of roughly 79,000, 15% have a hit. No stated cut-off is given here; in the data, active means growth inhibition above about 70%; inactive means the rest.

Tests used:
[1] = NCI Yeast Anticancer Drug Screen. Data for the rad50 strain (AID 155);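 further: 0% = growth of vehicle-only cultures of the same strain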; details: S. cerevisiae rad50 strain growth inhibition; at 50.0 µM; stronger effect = higher value
How it was run: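 Relative growth inhibition (compound vs vehicle) was measured in yeast with a defined repair-gene alteration.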

[2] = NCI Yeast Anticancer Drug Screen. Data for the mec2-1 strain (AID 157); details: S. cerevisiae mec2-1 strain, at 50.0 µM, stronger effect = higher value
How it was run: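 Strain: mec2-1 (DNA repair/cell cycle alteration). Compound exposure, then growth measured; inhibition expressed relative to vehicle.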

[3] = NCI Yeast Anticancer Drug Screen. Data for the sgs1 mgt1 strain (AID 161);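 further: 0% = growth of cultures given vehicle only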; details: S. cerevisiae sgs1 mgt1 strain, at 50.0 µM, stronger effect = higher value
How it was run: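 Read-out: growth inhibition vs vehicle controls. Cells: mutant yeast strain deficient in DNA damage repair.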

[4] = NCI Yeast Anticancer Drug Screen. Data for the cln2 rad14 strain (AID 165);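 further: 0% = growth equal to vehicle treated cultures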; details: S. cerevisiae cln2 rad14 strain, at 50.0 µM, stronger effect = higher value
How it was run: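 Compounds are applied to the cln2 rad14 yeast strain, and growth is then compared with that of vehicle-treated cultures to give inhibition.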

[5] = NCI Yeast Anticancer Drug Screen. Data for the bub3 strain (AID 167); details: S. cerevisiae bub3 mutant strain, at 50.0 µM, stronger effect = higher value
How it was run: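 Screening used yeast with an engineered genetic alteration affecting cell cycle control. Compound-exposed cultures were compared with vehicle cultures, and reduced growth was taken as inhibition.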

[6] = NCI Yeast Anticancer Drug Screen. Data for the mlh1 rad18 strain (AID 175); details: S. cerevisiae mlh1 rad18 strain growth inhibition; at 50.0 µM; stronger effect = higher value
How it was run: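 Read-out is yeast growth inhibition, calculated against vehicle-only controls. The compound was applied to a strain engineered with DNA damage repair alterations.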

Measured: growth inhibition

N#Cc1cnn(-c2ccc([N+](=O)[O-])cc2)c1N
inactive: [1] 14.8% | [2] -16.6% | [3] 3.85% | [4] -26.6% | [5] 1.7% | [6] 20.5%

Cc1cccn(C)c1=O
inactive: [1] -5% | [2] 1.9% | [3] 2.15% | [4] 2.15% | [5] 0.4% | [6] 3.05%

Clc1cc2ncn(C3CCCO3)c2cc1Cl (stereo not drawn)
inactive: [1] 6.3% | [2] 5.1% | [3] 3% | [4] 5.95% | [5] 49% | [6] 11.8%

CCCCCCCCc1cc(CN(C)C)c(O)c(C(C)(C)CC(C)(C)C)c1
inactive: [1] -13.7% | [2] 2.35% | [3] 27.3% | [4] 16.7% | [5] 16% | [6] 8.3%

COc1ccc(CCn2nnc3ccccc3c2=O)cc1OC
inactive: [1] -4.1% | [2] -33.1% | [3] -10.1% | [4] 16.6% | [5] -28.4% | [6] -11.5%

O=C(O)C(c1ccccc1)C(F)(F)F (stereo not drawn)
inactive: [1] -1.45% | [2] 11.1% | [3] 2.45% | [4] -10.4% | [5] -2.1% | [6] 0.85%

O=C(O)c1cncc(-c2ccccc2)c1
inactive: [1] 38.2% | [2] 30.7% | [3] 23.4% | [4] 14.1% | [5] 3% | [6] 26%

CC(C)/C=N/N=C/C(C)C
inactive: [1] -15.8% | [2] 9.7% | [3] -16.6% | [4] 15.3% | [5] -13.6% | [6] -12.8%

COc1ccc(C(C#N)Cc2ccccc2)c([N+](=O)[O-])c1 (stereo not drawn)
inactive: [1] 17.6% | [2] -5.75% | [3] 4.8% | [4] -34.2% | [5] 0.45% | [6] 16.4%

CCOC(=O)/C(Cc1ccccc1[N+](=O)[O-])=N/O
inactive: [1] 6.7% | [2] 2.85% | [3] 8.65% | [4] -13.4% | [5] 12.3% | [6] 26.6%

CC(=O)c1cccc(C(=O)O)c1
inactive: [1] -17.4% | [2] 1.95% | [3] -11.7% | [4] -29.7% | [5] -2.35% | [6] -4.3%

CCCCCCCCCCCCCCCCOc1ccccn1
inactive: [1] -9.75% | [2] -20.6% | [3] -14.8% | [4] -18.8% | [5] -21.6% | [6] -6.9%

Cc1nc(C)c(C(=O)NNC(N)=S)cc1C(=O)NNC(N)=S
inactive: [1] -10.2% | [2] -16.6% | [3] 0.95% | [4] -5.6% | [5] -27.6% | [6] -8.9%

CCOC(=O)c1c(Nc2ccccc2O)oc2ccccc12
inactive: [1] -0.4% | [2] 3.1% | [3] 6.95% | [4] 17.6% | [5] 6.45% | [6] 11.9%

O=C(O)CNC(CO)(CO)CO
inactive: [1] -55% | [2] -60.8% | [3] -36% | [4] -19.8% | [5] -10.8% | [6] -43%

CCCCS(=O)(=O)C[N+](C)(CC)CC
inactive: [1] 34.1% | [2] -0.7% | [3] -5.45% | [4] -6.85% | [5] -4.65% | [6] 3.45%

Cc1cc[n+](CC(=O)CCc2ccc(C(=O)C[n+]3ccc(C)cc3)cc2)cc1
inactive: [1] 41.1% | [2] -1.85% | [3] 34.3% | [4] -6.4% | [5] -3.95% | [6] 11.1%

CC(=O)/C(N=Nc1ccccc1SCCC#N)=C(\C)O
inactive: [1] 12.2% | [2] -2.55% | [3] -8.1% | [4] -28.6% | [5] 9.15% | [6] 1.5%
